# Results filed as inconclusive are left out. Unmarked numbers belong to inactive results. Active and inactive are the calls of the source. The call rests on the fitted dose curve; in most records, active means well fitted curve in the direction sought with a large enough effect; inconclusive means small, poorly fitted or top-dose-only effect, or another doubt; inactive means no such curve, though single readings can be large; an effect the other way counts as inactive or inconclusive.
# Assays:
# [1] = Viability qHTS for spleen associated tyrosine kinase inhibitor (SYKi) drug resistant MV4-11 cells (AID 1963824); further: nearly all actives have a fitted effect of over 35% in size
# Summary of the method: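 CellTiter-Glo luminescence, read 10 min after reagent addition, reports viability after a 72 hr compound exposure. Cells are an MV4-11 line made resistant to SYK inhibition, seeded at 500 per well onto compound-containing plates.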
# [2] = Viability qHTS for spleen associated tyrosine kinase inhibitor (SYKi) naive MV4-11 cells (AID 1963823); further: nearly all actives have a fitted effect of over 40% in size
# Summary of the method: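 CellTiter-Glo luminescence, 10 min room-temperature incubation, gave viability. Cells: naive MV4-11 (500/well), treated 72 hr at 37 C, 5% CO2.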
# [3] = Cellular viability qHTS for adrenocortical cancer (ACC) cell line NCI-H295R (AID 1963990); further: nearly all actives have a fitted effect of over 60% in size
# Summary of the method: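 CellTiter-Glo ATP luminescence, read 48 h after compound addition, measured viability of NCI-H295R adrenocortical cells grown serum-free with ITS. Final concentrations spanned up to 46 uM. Data normalized to DMSO and doxorubicin, fitted for IC50 and maximal response.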
# [4] = Cellular viability qHTS for adrenocortical cancer (ACC) cell line SW-13 (AID 1963989); conditions: SW-13 ACC cells viability, CellTiter-Glo, 48 h; activity (max response): active compounds read low; further: nearly all actives have a fitted effect of over 65% in size;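 on activity (max response): cells grown in serum-free medium with ITS supplement; on the % scale 0 is the no-effect control and ±100 the full control effect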
# Summary of the method: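 Viability was read as CellTiter-Glo luminescence after 48 h compound treatment (up to 46 uM final) of SW-13 cells grown serum-free; titration curves were fit with a four-parameter logistic model to give IC50 and efficacy.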
# Potency means the concentration at half of the fitted maximal effect.
smiles,measurement,setting,value
CC(=O)OC[C@]12C[C@H](OC(=O)CC(C)C)C(C)=C[C@H]1O[C@@H]1[C@H](O)[C@@H](OC(C)=O)[C@@]2(C)[C@@]12CO2,Potency,[1],0.0089 µM (active)
C#CCO[C@H]1CN2CCC1CC2,Potency,[1],inactive
Nc1ccc(Cl)cc1,Potency,[2],inactive
same,Potency,[3],inactive
Cn1ncnc1COc1nn2c(-c3c(F)cccc3F)nnc2cc1C1CCC1,Potency,[1],inactive
COc1ccc(CN2CCNCC2)c(OC)c1OC,Potency,[2],inactive
same,activity (max response),[4],10.4%
same,Potency,[3],inactive
COc1nn(CSP(=S)(OC)OC)c(=O)s1,Potency,[2],38.6 µM (active)
same,Potency,[4],31.6 µM (active)
same,Potency,[3],25.1 µM (active)
CS(=O)(=O)c1ccc(C(=O)C2C(=O)CCCC2=O)c([N+](=O)[O-])c1,Potency,[2],6.24 µM (active)
same,Potency,[3],inactive
CC(=O)O[C@H]1C(=O)[C@]2(C)C(O)C[C@H]3OC[C@@]3(OC(C)=O)[C@H]2[C@H](OC(=O)c2ccccc2)[C@]2(O)C[C@H](O)C(C)=C1C2(C)C (some centres undefined),Potency,[1],6.85 µM (active)
CN(C(=O)C(c1ccccc1)c1ccccc1)[C@H](CN1CC[C@H](O)C1)c1ccccc1,Potency,[1],20.6 µM (active)
CC1=C[C@H]2O[C@@H]3C[C@H]4OC(=O)/C=C/C=C/C(=O)OCC/C(C)=C/C(=O)OC[C@@]2(CC1)[C@]4(C)[C@]31CO1,Potency,[1],0.0056 µM (active)
C/C=C1/CN2CC[C@]34C(=Nc5ccccc53)[C@@H]2C[C@@H]1[C@H]4C(=O)OC,Potency,[1],2.27 µM (active)
COc1cc(C[C@@H](C)N)c(OC)cc1Br,Potency,[2],inactive
same,activity (max response),[4],-7.05%
same,Potency,[3],inactive
CO[C@]12CC[C@@]3(C[C@@H]1[C@](C)(O)C(C)(C)C)[C@@H]1Cc4ccc(O)c5c4[C@@]3(CCN1CC1CC1)[C@H]2O5,Potency,[2],21.5 µM (active)
same,Potency,[4],6.31 µM (active)
same,Potency,[3],3.98 µM (active)
C[C@]12CC[C@H]3[C@@H](CCC4=CC(=O)CC[C@@H]43)[C@@H]1CC[C@@H]2O,Potency,[2],inactive
same,activity (max response),[4],5.27%
same,Potency,[3],inactive
Cc1nc2ccccc2c(=O)n1-c1ccccc1Cl,Potency,[2],inactive
same,Potency,[3],inactive
CCCCN1[C@@H]2CC[C@H]1CC(OC(c1ccc(F)cc1)c1ccc(F)cc1)C2 (some centres undefined),Potency,[1],8.2 µM (active)
CC(Cc1ccccc1)NCc1ccccc1Cl (centres undefined),Potency,[2],inactive
same,activity (max response),[4],-8.69%
same,Potency,[3],inactive
O=C1c2ccccc2C(=O)C1C(=O)C(c1ccccc1)c1ccccc1,Potency,[2],inactive
same,Potency,[3],23.1 µM (active)
COC[C@@H]1OC(=O)c2coc3c2[C@]1(C)C1=C(C3=O)[C@H]2CC[C@H](O)[C@@]2(C)C[C@@H]1OC(C)=O,Potency,[1],6.51 µM (active)
CCN(CC)C(=O)[C@@H]1C=C2c3cccc4[nH]cc(c34)C[C@H]2N(C)C1,Potency,[2],28.4 µM (active)
same,Potency,[3],inactive
CC(=O)OC1CC(O)C2(C)C(CC(OC(C)=O)C3(C)C2CCC2(C)C(c4ccoc4)C(=O)C4OC423)C1(C)C (centres undefined),Potency,[1],6.32 µM (active)
C=CCC1([C@H](C)CCC)C(=O)NC(=O)NC1=O,Potency,[2],inactive
same,activity (max response),[4],-3.9%
same,Potency,[3],inactive
CO[C@H]1[C@@H](O)[C@@H](C)O[C@@H](O[C@@H]2C=C3C(OC(C)=O)CC4(O)C(CC[C@]5(C)[C@@H](C6=CC(=O)OC6)CC[C@]45O)[C@@]3(C)CC2)[C@@H]1O (some centres undefined),Potency,[1],0.0769 µM (active)
C/C=C(\C)C(=O)N[C@@H](c1ccccc1)[C@@H](O)C(=O)O[C@H]1C[C@@]2(O)[C@@H](OC(=O)c3ccccc3)[C@@H]3[C@]4(OC(C)=O)CO[C@@H]4C[C@H](O)[C@@]3(C)C(=O)[C@H](OC(C)=O)C(=C1C)C2(C)C,Potency,[2],0.0209 µM (active)
same,Potency,[3],0.891 µM (active)
